Assay outcomes as filed in PubChem.
Only some compounds are listed: those with a hit (about 2.8% of all), similar ones and a draw of the others.
ERa SRC1 inh = blocks coactivator binding to human estrogen receptor alpha; P03372; TR-FRET ER-alpha LBD / SRC-1 peptide, estradiol-bound; inhibition, % at 25.6 µM; 1.7% of 86,000 active; AID 629; in the data active = inhibition above about 50%;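 note: 0% = receptor plus peptide control and 100% = peptide only without receptor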
MRP1 act = activators of MRP-1 | H69AR cells + doxorubicin, viability rescue, CellTiter-Glo | viability increase, % at 10 µM | 0.61% of 140,000 active | AID 799;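 active = viability gain under doxorubicin at or above a set limit, the compound median plus 3 SD, cut at about 4.7% in these data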;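 note: MRP-1 overexpressing cells given doxorubicin 25 µM after compound pretreatment; 18-22 h compound pretreatment then 72 h with doxorubicin before readout; 0% = doxorubicin-only wells and 100% = vehicle-treated cells without doxorubicin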
ERa SRC1 pot = enhances coactivator binding to human estrogen receptor alpha; P03372; TR-FRET ERalpha-LBD/SRC-Cy5 coactivator binding, 2 h; 100 = basal binding, no effect; coactivator binding (% of control), % at 25.6 µM; 1.3% of 86,000 active; AID 639; in the data active = activity above about 200%;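 note: binding measured in presence of low estradiol as agonist stimulus; 0% = peptide alone without receptor and 100% = receptor with peptide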
MRP resist rev = reverses drug resistance mediated by MRP | H69AR cells + 2 uM doxorubicin, CellTiter-Glo, 72 h | differential viability (reversal), % at 10 µM | 0.04% of 85,000 active | AID 602;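 active = viability drop by adding the cancer drug above about 55%, with treated viability meeting a 40% cutoff, limit read from the data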;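 note: viability without doxorubicin minus viability with 2 µM doxorubicin for each compound; larger differential means the compound sensitizes cells more to doxorubicin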
Smad3 inh = Smad3 (human) transcription factor binding inhibition | inhibition, % at 25 µM | P84022 | 0.29% of 88,000 active | TR-FRET Smad3/Dy647-FoxH1 peptide binding, europium anti-His;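 active = compounds that reduce the energy-transfer binding signal between the protein and its labelled peptide by more than half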;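 note: 0% = Smad3 plus labelled peptide maximal FRET and 100% = peptide-only background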
ERb SRC1 inh = blocks coactivator binding to human estrogen receptor beta; Q92731; TR-FRET ER-beta LBD / SRC1-Cy5 peptide binding; receptor agonist-loaded with 1 µM estradiol; inhibition, % at 25.6 µM; 1.3% of 86,000 active;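 active = compounds whose percent inhibition of the receptor-coactivator binding signal exceeds about 50% in the single-dose screen, limit read from the data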;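 note: 0% = receptor plus peptide wells without compound and 100% = peptide-only wells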
Target sequence (Q92731 whole entry, looked up, the tested form may be a part): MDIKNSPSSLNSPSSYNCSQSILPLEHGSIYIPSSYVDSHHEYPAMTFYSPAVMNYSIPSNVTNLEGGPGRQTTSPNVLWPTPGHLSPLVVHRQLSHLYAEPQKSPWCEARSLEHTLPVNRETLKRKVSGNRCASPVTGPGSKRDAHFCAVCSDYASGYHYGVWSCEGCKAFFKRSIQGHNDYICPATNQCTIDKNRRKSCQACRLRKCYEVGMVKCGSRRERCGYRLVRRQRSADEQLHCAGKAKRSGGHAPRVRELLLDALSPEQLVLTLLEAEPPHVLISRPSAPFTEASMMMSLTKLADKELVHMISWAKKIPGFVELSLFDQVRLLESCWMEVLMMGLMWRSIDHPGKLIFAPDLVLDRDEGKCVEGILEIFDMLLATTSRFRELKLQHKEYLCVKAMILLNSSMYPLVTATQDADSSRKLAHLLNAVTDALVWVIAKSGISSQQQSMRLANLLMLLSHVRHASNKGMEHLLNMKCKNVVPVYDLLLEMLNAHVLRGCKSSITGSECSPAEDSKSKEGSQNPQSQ
The depositor's hits bear a star; x = no result shown; [ ] = remark or other dose.

SMILES | ERa SRC1 inh | MRP1 act | ERa SRC1 pot | MRP resist rev | Smad3 inh | ERb SRC1 inh
CC(NC(=O)OC1CCCCC1)N1C(=O)C2C3C=CC(C3)C2C1=O (stereo not given) | 1 | -1 | 103 | 4 | 2 | -2
Nc1ccc2c(c1)C(=O)C(=O)c1ccccc1-2 | -15 | -3 | 71 | -1 | 73*[fluorescence artefact?] | 8
Cc1ccc(S(=O)(=O)N2CCCC2c2nc3ccccc3s2)cc1 (stereo not given) | x | -2 | x | x | x | x
Cc1cc(N2CCN(C(=O)c3ccco3)CC2)n2nc(C)c(-c3ccccc3)c2n1 | -28 | -2 | 220* | 7 | 3 | 5
COc1ccc(CNc2oc(COc3ccccc3Cl)nc2C#N)cc1 | 0 | -1 | 228*[fluorescence artefact?] | 3 | 1 | 10
Cc1nn(-c2ccccc2)c(Cl)c1/C=N/Nc1ccc(Cl)c(C(=O)O)c1 | x | -1 | x | x | x | x
CCOC(=O)COn1c(=O)c(=O)n(O)c2ccccc21 | 36 | -1 | 74 | 0 | 11 | 50*[fluorescence artefact?]
O=C(Cn1cnc2c(nnn2-c2ccc(F)cc2)c1=O)NCC1CCCO1 (stereo not given) | 6 | -3 | 95 | 8 | -1 | 9
O=C(NCCN1CCCCCC1)C1CCC(CNS(=O)(=O)c2cccc3cccnc23)CC1 (stereo not given) | 60*[fluorescence artefact?] | -2 | 75 | 20 | 10 | 33
CCCCNN | x | x | x | x | 5 | x
CCCc1cc2c(=O)c(-c3ccc4c(c3)OCCO4)coc2cc1OS(C)(=O)=O | x | -1 | x | x | x | x
C/C(Nc1ccccc1)=C(/C#N)C(N)=O | -6 | -1 | 94 | 26 | 96*[fluorescence artefact?] | 3
O=C(c1cn(-c2ccccc2)nc1-c1ccncc1)n1nnc2ccccc21 | 33 | x | 216* | -9 | 11 | 26
COc1ccccc1-c1nnc(N(C)C(=O)C2CCCO2)s1 (stereo not given) | 13 | -1 | 90 | 15 | -9 | 16
O=C(O)CSc1ccc([N+](=O)[O-])cc1[N+](=O)[O-] | x | x | x | x | 11 | x
CCOc1ccccc1-c1nc(C(N)=O)c2[nH]c(=O)n(-c3ccc(F)cc3)c2n1 | 10 | -4 | 126 | -11 | -4 | 4
CCSc1nc2ccccc2n1C(=O)Oc1ccccc1 | -45 | -3 | 497*[fluorescence artefact?] | -1 | -7 | 4
NC(=O)Cn1c(=O)n(Cc2ccco2)c(=O)c2c3c(sc21)CCCCC3 | 91*[fluorescence artefact?] | -2 | 17 | -2 | 11 | 90*[fluorescence artefact?]
c1ccc(N2CCN(c3ccccc3)C2c2cccnc2)cc1 | -8 | -4 | 103 | 60* | -6 | -5
COc1cc(OC)c(C2CC(=O)N3CN(c4ccccc4)CSC3=C2C#N)cc1OC (stereo not given) | -16 | -3 | 69 | 22 | 6 | 5
O=C(CCNC(=O)Cn1ccc2ccccc2c1=O)NCCc1ccccc1Cl | x | 5.1* | x | x | x | x
Cc1cnc(C(=O)OCC(=O)c2csc(N3CCCCC3)n2)cn1 | 54*[fluorescence artefact?] | -2 | 51 | -4 | 2 | 57*
COc1cccc(/C=C2/SC(=S)N(CC(=O)Nc3nnc(C)s3)C2=O)c1 | x | 8.8* | x | x | x | x
CCOC(=O)N1CCN(S(=O)(=O)c2ccc(C(=O)Nc3nc4ccc(F)cc4s3)cc2)CC1 | -5 | -5 | 377* | 2 | -25 | 5
CN(C)CCC(=O)[C@]1(O)CC[C@@H]2[C@H]3CC=C4C[C@@H](O)CC[C@]4(C)[C@@H]3CC[C@]21C | x | x | x | x | 7 | x
SMILES | ERa SRC1 inh | MRP1 act | ERa SRC1 pot | MRP resist rev | Smad3 inh | ERb SRC1 inh
CCn1c(SCC(=O)NCC(=O)Nc2ccc(F)cc2)nnc1-c1cccs1 | -9 | 0 | 103 | 2 | -3 | 1
C[C@H]1[C@H](O)[C@@H](C)C=CC=CC=CC=CC=CC=CC=C[C@H](O[C@H]2O[C@@H](C)[C@H](O)[C@@H](N)[C@@H]2O)C[C@@H]2O[C@@](O)(C[C@@H](O)C[C@@H](O)[C@@H](O)CC[C@@H](O)C[C@@H](O)CC(=O)O[C@H]1C)C[C@H](O)[C@H]2C(=O)O | x | x | x | x | 17 | x
O=C(O)c1cc(-c2ccco2)nc2ccc(Br)cc12 | 64* | 1 | 25 | -9 | 4 | 61*
CN(C)c1ccc2nc3c(C(=O)O)cc(=O)c(O)c-3oc2c1 | x | x | x | x | 19 | x
O[C@@H](c1cc(-c2ccccc2)nc2c1ccc1ccccc12)[C@@H]1CCCCN1 | x | x | x | x | 15 | x
COCCN(Cc1ccccc1)P(=O)(O)c1ccccc1OCC(=O)O | 1 | -2 | 262*[fluorescence artefact?] | 5 | -6 | -1
NS(=O)(=O)c1ccc(N=Nc2ncccc2O)cc1 | x | x | x | x | 30 | x
CC1Cc2ccccc2N1C(=O)CSc1nnc(NC(=O)Cc2cccs2)s1 (stereo not given) | 62* | -1 | 56 | 1 | 11 | 47
Cc1sc(-c2ccncc2)nc1OC(=O)c1cc(Cl)cc(Cl)c1 | -6 | -1 | 224* | 28 | 0 | -4
